# The entries come from a sample that favours the strongest signals as a whole.
# B1: GS13599A-bth-520-23-520 (Bacteroides thetaiotaomicron) (protein)
# chain: SEDTMDRINKDHDHTTSVASRFILADVITSTAFSNASGDINTYASSYIEYEVGVDNQLYYAEVRENEPSSSSTFNNSWNGIYSSLKNARIIIDQCGEGGRDHGNDVTRGMAEVMAAYNCALIADFFGDAPCSQAALVDEKGSPVYMTPKMDTQQEIYTQIISYLDDAIANLQKEDLADVTEQDFLYAGDADKWLKFAYGLKARYTMRLINRSSNKSADYEKVLDYVSKSFTSADDQAAFDIYDSNNINPFYGFYNSRAGFGASTSLGTKLLAYNDPRANRAFFTPIVDKKRSQVAANDPSLVPAPNGSPDQSTSKYGISAFVYAKTAPTLLMSYHELMFLKAEALCRLNRDAEDALKEAVVAGLLNAENSISIAIKELGSGLNTNSSEVITETSAGKYFDDVVKAKYAANPLQETMIQKYLAMWGASGEATETYNDFRRMKGLNENFITLTNPNNSSKFPLRYPYGNSDTAANPEVKAAYGNGDYVYSEPVWWAGGSR
# What was measured:
# Experiment in all cases: glycan array binding signal (z-score within array); higher = stronger binding
# Details in all cases: glycan notation: IUPAC condensed, linker removed
# [1] = target: GlcA3S(b1-3)Gal(b1-4)GlcNAc(b1-2)Man
# Outline: (§1)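 Negative Z-scores can be read as non-binding. The Z-score is calculated within each array and then averaged across arrays of one protein sequence at different concentrations or buffers and across linkers. Arrays, 3228 in all, were curated from the Consortium for Functional Glycomics database and kept only where the protein sequence was available.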
# [2] = target: GlcNAc(a1-4)Gal(b1-4)GlcNAc
# Outline: as §1
# [3] = target: GlcNAc(b1-2)Man(a1-3)[GlcNAc(b1-4)][GlcNAc(b1-2)Man(a1-6)]Man(b1-4)GlcNAc(b1-4)GlcNAc
# Outline: as §1
# [4] = target: GlcNAc(b1-2)[GlcNAc(b1-4)]Man(a1-3)[GlcNAc(b1-4)][GlcNAc(b1-2)Man(a1-6)]Man(b1-4)GlcNAc(b1-4)GlcNAc
# Outline: as §1
# GlcNAc(b1-3)Fuc = target: GlcNAc(b1-3)Fuc
# Outline: as §1
# [5] = target: GlcNAc(b1-3)Gal(b1-3)GalNAc
# Outline: as §1
# [6] = target: GlcNAc(b1-3)Gal(b1-4)GlcNAc(b1-2)[GlcNAc(b1-3)Gal(b1-4)GlcNAc(b1-6)]Man(a1-6)[GlcNAc(b1-3)Gal(b1-4)GlcNAc(b1-2)Man(a1-3)]Man(b1-4)GlcNAc(b1-4)GlcNAc
# Outline: as §1
# [7] = target: GlcNAc(b1-3)Gal(b1-4)GlcNAc(b1-3)Gal(b1-4)GlcNAc(b1-2)Man(a1-3)[GlcNAc(b1-3)Gal(b1-4)GlcNAc(b1-3)Gal(b1-4)GlcNAc(b1-2)Man(a1-6)]Man(b1-4)GlcNAc(b1-4)GlcNAc
# Outline: as §1
# [8] = target: GlcNAc(b1-3)Gal(b1-4)GlcNAc(b1-3)Gal(b1-4)GlcNAc(b1-3)Gal(b1-4)GlcNAc(b1-2)[GlcNAc(b1-3)Gal(b1-4)GlcNAc(b1-3)Gal(b1-4)GlcNAc(b1-3)Gal(b1-4)GlcNAc(b1-6)]Man(a1-6)[GlcNAc(b1-3)Gal(b1-4)GlcNAc(b1-3)Gal(b1-4)GlcNAc(b1-3)Gal(b1-4)GlcNAc(b1-2)Man(a1-3)]Man(b1-4)GlcNAc(b1-4)[Fuc(a1-6)]GlcNAc
# Outline: as §1
# GlcNAc(b1-3)GalNAc = target: GlcNAc(b1-3)GalNAc
# Outline: as §1
# [9] = target: GlcNAc(b1-4)GlcNAc(b1-4)GlcNAc
# Outline: as §1
# GlcNAc(b1-6)GalNAc = target: GlcNAc(b1-6)GalNAc
# Outline: as §1
# Kdn(a2-3)Gal(b1-4)GlcNAc = target: Kdn(a2-3)Gal(b1-4)GlcNAc
# Outline: as §1
# [10] = target: Man(a1-2)Man(a1-2)Man(a1-3)Man
# Outline: as §1
# Man(a1-3)[Man(a1-6)]Man = target: Man(a1-3)[Man(a1-6)]Man
# Outline: as §1
# [11] = target: Man(a1-3)[Man(a1-6)]Man(b1-4)GlcNAc(b1-4)[Fuc(a1-6)]GlcNAc
# Outline: as §1
# [12] = target: Neu5Ac(a2-3)Gal(b1-3)GlcNAc(b1-2)Man(a1-3)[GlcNAc(b1-4)][Neu5Ac(a2-3)Gal(b1-3)GlcNAc(b1-2)Man(a1-6)]Man(b1-4)GlcNAc(b1-4)GlcNAc
# Outline: as §1
# [13] = target: Neu5Ac(a2-3)Gal(b1-4)GlcNAc(b1-3)Gal(b1-4)[Fuc(a1-3)]GlcNAc
# Outline: as §1
# [14] = target: Neu5Ac(a2-3)[Neu5Ac(a2-6)]GalNAc
# Outline: as §1
# [15] = target: Neu5Ac(a2-6)Gal(b1-4)GlcNAc(b1-2)Man(a1-3)[Man(a1-6)]Man(b1-4)GlcNAc(b1-4)GlcNAc
# Outline: as §1
# [16] = target: Neu5Ac(a2-6)Gal(b1-4)GlcNAc(b1-3)Gal(b1-4)GlcNAc
# Outline: as §1
# [17] = target: Neu5Ac(a2-6)Gal(b1-4)GlcNAc(b1-3)Gal(b1-4)GlcNAc(b1-3)Gal(b1-4)GlcNAc(b1-2)Man(a1-3)[Neu5Ac(a2-6)Gal(b1-4)GlcNAc(b1-3)Gal(b1-4)GlcNAc(b1-3)Gal(b1-4)GlcNAc(b1-2)Man(a1-6)]GalNAc
# Outline: as §1
# [18] = target: Neu5Ac(a2-6)Gal(b1-4)GlcNAc(b1-3)[Neu5Ac(a2-6)Gal(b1-4)GlcNAc(b1-6)]GalNAc
# Outline: as §1
# [19] = target: Neu5Ac(a2-6)GlcNAc(b1-4)GlcNAc
# Outline: as §1
# [20] = target: Neu5Ac(a2-8)Neu5Ac(a2-8)Neu5Ac(a2-3)[Gal(b1-3)GalNAc(b1-4)]Gal(b1-4)Glc
# Outline: as §1
# [21] = target: Neu5Ac(a2-8)Neu5Ac(a2-8)Neu5Ac(a2-3)[GalNAc(b1-4)]Gal(b1-4)Glc
# Outline: as §1
# [22] = target: Neu5Gc(a2-3)Gal(b1-4)GlcNAc
# Outline: as §1
# [23] = target: Neu5Gc(b2-6)Gal(b1-4)GlcNAc
# Outline: as §1
binder,measurement,setting,value
B1,glycan array binding signal (z-score),[1],-0.448
same,glycan array binding signal (z-score),[2],-0.237
same,glycan array binding signal (z-score),[3],2.52
same,glycan array binding signal (z-score),[4],-1.27
same,glycan array binding signal (z-score),GlcNAc(b1-3)Fuc,-0.118
same,glycan array binding signal (z-score),[5],1.12
same,glycan array binding signal (z-score),[6],1.84
same,glycan array binding signal (z-score),[7],1.66
same,glycan array binding signal (z-score),[8],0.815
same,glycan array binding signal (z-score),GlcNAc(b1-3)GalNAc,-0.348
same,glycan array binding signal (z-score),[9],-0.942
same,glycan array binding signal (z-score),GlcNAc(b1-6)GalNAc,-0.798
same,glycan array binding signal (z-score),Kdn(a2-3)Gal(b1-4)GlcNAc,0.096
same,glycan array binding signal (z-score),[10],0.245
same,glycan array binding signal (z-score),Man(a1-3)[Man(a1-6)]Man,0.71
same,glycan array binding signal (z-score),[11],0.777
same,glycan array binding signal (z-score),[12],0.566
same,glycan array binding signal (z-score),[13],-0.897
same,glycan array binding signal (z-score),[14],-0.336
same,glycan array binding signal (z-score),[15],0.864
same,glycan array binding signal (z-score),[16],-1.27
same,glycan array binding signal (z-score),[17],2.37
same,glycan array binding signal (z-score),[18],0.2
same,glycan array binding signal (z-score),[19],0.611
same,glycan array binding signal (z-score),[20],1.71
same,glycan array binding signal (z-score),[21],-1.68
same,glycan array binding signal (z-score),[22],-0.966
same,glycan array binding signal (z-score),[23],-0.127

# — the supplement of paper PMC8728848
